Data: PubChem BioAssay AID1345082 (National Center for Advancing Translational Sciences (NCATS), 2018)
The whole screen tested about 94,000 compounds, of which about 4,000 (4.3%) were called active. A call without a number means that no potency is given here. Roughly 29% stayed inconclusive and do not appear here. Calls follow the shape of the dose curve; as a rule, active = well fitted inhibition curve with a large enough effect; inconclusive = small, poorly fitted or top-dose-only effect; inactive = no such curve, though single readings can be large or run the other way. The full list was thinned out, with actives kept by preference.

Experiment: Cytotoxic Profiling in NIH 3T3 Cell Line of Diverse Libraries Using Quantitative High-Throughput Screening; also: nearly all actives have a fitted effect of over 55% in size
Details: NIH 3T3 viability, CellTiter-Glo ATP luminescence, 48-72 h; series mostly up to 96.7 µM
Outline: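 Viability of NIH 3T3 cells after 48 or 72 hr compound treatment at 37 °C was assessed by CellTiter-Glo, with luminescence imaged following a 10 min room-temperature step.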
Potency is read from the fitted curve at half-maximal effect.

SMILES	Potency
O=C(Nc1cccc(F)c1)c1cc2n(n1)CC(c1ccc(Cl)cc1)OC2 (stereo unspecified)	inactive
COCC(=O)N[C@@H](Cn1ccc(=O)[nH]c1=O)C(=O)O	inactive
COc1ccccc1-c1ccc(C(=O)N2CCC(C(=O)NC3CC3)CC2)cc1	inactive
CN1C[C@@H](NC(=O)c2ccccc2)C[C@H]1c1nc(-c2ccccc2)no1	inactive
COCCN1CCN(C(=O)[C@@H]2Cc3cn(C)c4cccc(c34)[C@H](CC(C)C)N2)CC1	inactive
COc1ccc(CNC(=O)[C@@H]2Cc3cn(Cc4ccncc4)c4cccc(c34)[C@H](CC(C)C)N2)cc1	79.4 µM (active)
COCCN1CCCN(C(=O)c2ccccc2Cl)c2ccccc21	inactive
COCCN1CCC(N2CCN(S(=O)(=O)c3ccccc3)CC2)C1=O (stereo unspecified)	inactive
COc1ccccc1NC(=O)Cn1c(C)cc2nc3n(c(=O)c21)CCC3	inactive
COCc1cc(C[C@@H]2CC[C@H](O)[C@@H](CN(CC3CCCCC3)CC3CCCCC3)O2)no1	inactive
O=C(Cn1nc2c(cc1=O)CCCC2)NCc1cccc(F)c1	inactive
COc1cccc(CNC(=O)c2cc(-c3ccc(Cl)nc3)nc3c2cnn3C)c1	inactive
Cc1nc(C(C)C)ncc1C(=O)N1CCN(C)C2(CCNC(=O)CC2)C1 (stereo unspecified)	inactive
O=C(CCn1ccc(=O)[nH]c1=O)N1CCn2nc(Cc3ccccc3)cc2C1	inactive
COCC(=O)N[C@@H]1CN(Cc2ccc(F)c(OC)c2)C[C@H]1CO	inactive
CNC(=O)c1cn2c(n1)CN(C(C)=O)CC2	inactive
CN1c2cc(C(=O)Nc3ccc(F)cc3)ccc2C(=O)N2CCCCC21 (stereo unspecified)	inactive
Cn1cc(CN2CCOC[C@H]2c2ncc(-c3cccc(F)c3)[nH]2)c2ccccc21	39.8 µM (active)
O=C(CCc1nnn2c1CN(C(=O)NCCc1ccccc1)CC2)NC1CC1	inactive
O=C(NC1CCCCC1)N1CCCC(Cn2c(C3CC3)nc3cccnc32)C1 (stereo unspecified)	inactive
O=C1NC(=NC2CCCCC2)C2(CCCN([S+](=O)([O-])c3ccccc3)C2)N1c1cc(F)cc(F)c1 (stereo unspecified)	inactive
Cc1ccc(C2Cn3nnc(C(=O)N4CCC(C(=O)NCc5cccnc5)CC4)c3CO2)cc1 (stereo unspecified)	inactive
CCCNc1cc(N2CCC(CCC(=O)Nc3ccc(C)cc3)CC2)ncn1	inactive
COc1ncccc1-c1cc(-c2cn[nH]c2)c2cncn2c1	70.8 µM (active)

SMILES	Potency
Cc1ccc(OCc2nc(C3CCN(C(=O)c4noc(C)c4CN4CCCCC4)CC3)no2)cc1	31.6 µM (active)
COc1ccc(CNC(=O)c2cccc3c2CCN3C(=O)c2ccc(F)cc2)cc1OC	39.8 µM (active)
COc1ccccc1N1CCN(C(=O)C[C@@H]2C[C@@H](C(C)C)[C@H](CO)C=C2C)CC1	100 µM (active)
COC1C(=O)N(c2cccc(F)c2)C12CCN(C(=O)C1(c3ccccc3)CC1)CC2 (stereo unspecified)	inactive
COCc1cccc(-c2n[nH]c3c2CC(=O)N(c2ccccc2)C3)c1	inactive
COc1cc(SC)ccc1C(=O)N[C@@H]1C=C(C(=O)N[C@@H](Cc2cccs2)C(N)=O)C[C@@H](O)[C@@H]1O	inactive
COc1ccc(CNC(=O)NCC2Cn3cccc3CN2C)cc1 (stereo unspecified)	inactive
O=C(NCC1CC1)c1nc2c(o1)CCN(CCc1ccccc1)CC2	inactive
COc1ccc(NC(=O)O[C@@H]2CO[C@H]3[C@@H]2OC[C@@H]3NC(=S)Nc2cccc3ccccc23)cc1	inactive
CCCCn1ccnc1C1CCCN(C(=O)c2ccccc2-c2ncn[nH]2)C1 (stereo unspecified)	inactive
C=CCC1(C(=O)O)CCCN(Cc2cn[nH]c2C(=O)O)C1 (stereo unspecified)	inactive
Cc1ccc(-n2nc3n(c2=O)CCN(C(=O)C(C)(C)C)C3)cc1	50.1 µM (active)
CC(=O)NC(C)c1nnc2n1CCN([S+](=O)([O-])c1ccccc1)C2 (stereo unspecified)	inactive
CCOc1ccccc1C1NC(=O)N(CC(=O)Nc2ccc(C)c(C)c2)C2=C1C(=O)OC2 (stereo unspecified)	inactive
O=C(c1nc(-c2cccnc2)c2cnccn12)N1CCN(c2ncccn2)CC1	inactive
COCCOc1cc(=O)n2c(c1C(=O)NCc1ccccc1)CCOCC2	inactive
Cn1c(=O)[nH]cc(CC(=O)N2CCCC(c3cccc(C(=O)O)c3)C2)c1=O (stereo unspecified)	inactive
Cc1ccc(CNC(=O)C2CCN(C(=O)c3ncn4c3COC(c3ccc(F)cc3)C4)CC2)cc1 (stereo unspecified)	inactive
CC1(CCCCc2ccccc2)COc2ccc(C(=O)N3CC[S+](=O)([O-])CC3)cc2N1 (stereo unspecified)	inactive
O=C(c1ccccc1Cl)N1CC2(Cc3ccccc3NC2=O)C1	inactive
CCN1c2cc(C(=O)Nc3ccc(F)c(Cl)c3)ccc2C(=O)N2CCCCC21 (stereo unspecified)	25.1 µM (active)
COC(=O)[C@@H]1Cc2ncn(Cc3ccc(OC)cc3)c2CN1S(C)(=O)=O	inactive
CCCCOC(=O)c1ccc(NC(=O)c2c(OC)cc(=O)n3c2CCCC3)cc1	inactive
CC(C)OCCCNC(=O)C1Cn2cccc2C(=O)N1C (stereo unspecified)	inactive

SMILES	Potency
Cc1noc(C)c1S(=O)(=O)NCC1Cn2cccc2C(=O)N1C (stereo unspecified)	inactive
O=C1C(N2CCN(S(=O)(=O)c3ccccc3)CC2)CCN1CCc1ccccc1 (stereo unspecified)	inactive
O=C(NCCC1COc2ccccc2O1)c1ccc(N2CCCOCC2)nc1 (stereo unspecified)	inactive
Cc1ncc2c(c1CNC(=O)c1ccccc1F)CCN(C(=O)Cc1cccc(F)c1)C2	inactive
CN1CCC(NC(=O)C2CCCN(S(=O)(=O)c3ccccc3)CCC(=O)NCC2)CC1 (stereo unspecified)	inactive
COc1ccccc1-c1ccc(C(=O)O)cc1	inactive
CCCOc1cc(C)c2c(c1C)C[C@H](C(C)C(=O)N1CCOCC1)CC2 (stereo partly specified)	inactive
O=c1c2c(n(Cc3ccccc3)n1-c1ccccc1)CN(Cc1ccn[nH]1)CC2	89.1 µM (active)
COc1cc(F)ccc1-c1ccc(COc2ccc3c(cnn3CCC(=O)O)c2)cc1	inactive
CC1=C[C@@H](CNCC(C)C)[C@H](C(C)C)C[C@H]1Cc1nc2c(C)cccc2[nH]1	39.8 µM (active)
Cc1cc(N2CCC3(CC2)CC(c2ccccc2)C(=O)N3C)ncn1 (stereo unspecified)	79.4 µM (active)
CNC(=O)C1CCN(c2nccc(Nc3ccccc3F)n2)CC1	inactive
Cc1ccccc1CN1CCC(N2CCCC(C(=O)NC3CC3)C2)CC1 (stereo unspecified)	inactive
O=C(O)CCn1ncc2cc(OC3CCN(C(=O)C4CCCC4)CC3)ccc21	44.7 µM (active)
COc1ccc(CN2CCC3(CC2)OCCN(Cc2ccccc2F)C3=O)cc1O	inactive
O=C(Cc1ccccc1)NC1CCCc2c1[nH]c1c(Cl)cccc21 (stereo unspecified)	35.5 µM (active)
O=C1NC[C@@H](CCC(=O)N2CCN(c3ccccn3)CC2)N2C[C@@H](NCc3ccccc3)C[C@@H]12	inactive
Cc1nc(CCNC(=O)C2CCCN(c3nc(-c4ccccc4)nc4c3CCC4)C2)n[nH]1 (stereo unspecified)	inactive
COc1ccccc1C(=O)N1CCc2nnc([C@@H]3C[C@@H](O)CN3C)n2CC1	inactive
CC(C)c1ccc(C(=O)N2C[C@@H]3CCCN4CCC[C@@H]([C@H]34)[C@H]2CCCC(=O)N2CCOCC2)cc1	inactive
CCOC(=O)C1=CN(CC(=O)NCCc2ccc(Cl)cc2)S(=O)(=O)N=C1C	inactive
COc1cc(C)c(CN2CCN3C(=O)CNC(=O)C3C2)cc1C(C)C (stereo unspecified)	inactive
Cc1cccc(C)c1NC(=O)N(C)CC1CCOCC1	inactive
CC1=C[C@@H](CNC2CCN(C)CC2)[C@H](C(C)C)C[C@H]1Cc1nc2ccccc2[nH]1	35.5 µM (active)

SMILES	Potency
COc1ccc(NC(=O)[C@@H]2C[C@@H](c3ccc(F)cc3)N(CCOc3ccccc3)C2)cn1	44.7 µM (active)
Cc1cccc(CC(=O)N2C[C@@H](CO)[C@H](c3ccccn3)C2)c1	inactive
O=C(NCC1CCOCC1)Nc1cccc(Cl)c1	inactive
Cn1ncc2c(C(=O)NCC(F)(F)F)cc(-c3ccccc3F)nc21	inactive
CCN1CC(C(=O)NCC2(c3ccccc3F)CCCC2)CC1=O (stereo unspecified)	inactive
Cc1noc(C)c1-c1cc2cc(CNC3CCOCC3)oc2c(NC2CCN(C)CC2)n1	39.8 µM (active)
O=C(c1cn[nH]c1)N1CC2(CN(Cc3cccc(Cl)c3)CC2COc2ccccc2)C1 (stereo unspecified)	79.4 µM (active)
COc1ccc2cc(-c3[nH]ncc3CN3CCN(c4cccc(C)n4)CC3)ccc2c1	28.2 µM (active)
COc1ccc(-c2noc(-c3nnn4c3COC(c3ccc(F)cc3)C4)n2)cc1 (stereo unspecified)	inactive
CC(C)N1CC2(C1)C(=O)N(CCCN1CCCC1=O)C(=O)[C@@H]1C[C@@H](O)CN12	inactive
Cc1ccc(NC(=O)NC[C@H]2O[C@@H](CC(=O)N3CCN(c4ccccc4)CC3)[C@H](O)[C@@H]2O)cc1	inactive
Cc1cc(N)n(CC(=O)N[C@@H]2COCC[C@@H]2OCc2c(C)noc2C)n1	inactive
CNC(=O)c1cc(C2CC2)nc2onc(C3CCCN(C(=O)OC)C3)c12 (stereo unspecified)	inactive
Cc1ccc(NS(=O)(=O)c2ccccc2)c(=O)n1CC(=O)N(C)Cc1ccccc1	inactive
Cc1nc(C)c(C(=O)N2CCC(Oc3ccccc3-c3nc(-c4ccccc4)no3)C2)s1 (stereo unspecified)	39.8 µM (active)
CN1CCCN(C(=O)c2ccoc2)c2ccccc21	inactive
COCCn1ncc(N2CCCC(CC(=O)NCc3cccc(C)c3)C2)cc1=O (stereo unspecified)	inactive
CC1=C[C@@H](CN2CCN(CCO)CC2)[C@H](C(C)C)C[C@H]1Cc1nnc(-c2ccc(C)cc2)o1	39.8 µM (active)
O=C1CCN(C(=O)c2ccc3ccccc3n2)CCCCCCN1	inactive
COc1ccc2[nH]c(C(=O)N3C[C@@H](Oc4ccccc4)C[C@H]3C(=O)N3CCCC3)cc2c1	inactive
CCC(CC)C(=O)NC1CCN(c2cnn(CCOC)c(=O)c2)CC1	inactive
CN1C(=O)CC[C@]2(C(=O)NCc3ccc4c(c3)OCO4)CCCC[C@@H]12	inactive
CC(C)NC(=O)NC1CCCN(c2ccc3nnc(C4CC4)n3n2)C1 (stereo unspecified)	inactive
CCc1ccccc1S(=O)(=O)N1CCN(C2(CC)CCN(C(=O)C(C)C)C2)CC1 (stereo unspecified)	inactive
